PubChem BioAssay
Active and inactive are the calls of the source.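 Rule for the calls: active = inhibition above the hit cutoff set in the earlier primary screen (cut at about 27% in these data); inactive = the rest.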

molecular target: Protein phosphatase methylesterase 1 (Homo sapiens) (UniProt Q9Y570); experiment: PME-1 inhibitor activity retest, confirmation, biochemical, fluorescence polarization, FP-Rh probe, triplicate (AID 2171); conditions: recombinant PME-1, FP-Rh probe fluorescence polarization; at 5.9 µM; hits give high values;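 note: 0% = enzyme with DMSO and 100% = wells lacking PME-1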
Sequence (Q9Y570 whole entry, looked up): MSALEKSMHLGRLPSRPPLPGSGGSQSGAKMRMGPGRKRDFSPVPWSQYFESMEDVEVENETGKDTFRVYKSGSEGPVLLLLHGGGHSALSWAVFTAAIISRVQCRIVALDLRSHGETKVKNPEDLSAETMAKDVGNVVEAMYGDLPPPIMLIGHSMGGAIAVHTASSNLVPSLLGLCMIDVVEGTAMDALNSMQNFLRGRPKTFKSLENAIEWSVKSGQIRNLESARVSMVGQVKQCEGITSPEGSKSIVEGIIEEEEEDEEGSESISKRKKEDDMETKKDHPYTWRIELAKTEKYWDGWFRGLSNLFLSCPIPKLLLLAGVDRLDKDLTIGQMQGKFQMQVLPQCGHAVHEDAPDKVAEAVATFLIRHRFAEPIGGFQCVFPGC

inhibition, inactive:
Cc1nn(-c2ccc(Br)cc2)c(=O)c2ccccc12 4.4%
COc1cc(/C=C2/C(=O)c3cccc([N+](=O)[O-])c3C2=O)c(Br)cc1O 16.7%
COC(=O)N1C(=O)[C@](c2ccccc2)(C(C)C)N1C(=O)OC 23.3%
O=C(N/N=C/c1c[nH]c2ccccc12)c1cc(-c2cccc3ccccc23)n[nH]1 2.43%
O=C1CN(C(=O)c2ccccc2F)C(c2ccccc2)c2cc(F)ccc2N1 (stereo not given) 16.4%
CC(Sc1nnc(NC2CCCCC2)s1)C(=O)Nc1ccc2c(c1)C(=O)c1ccccc1C2=O (stereo not given) -4.4%
CC1=C([N+](=O)[O-])C(c2cccc(Br)c2)C2=C(N1)c1ccccc1C2=O (stereo not given) 11.9%
COc1ccc(NC(=O)C2CCN(C(=O)c3cccs3)CC2)cc1OC 5.2%
COc1cc(C(=O)Nc2c(C(=O)O)[nH]c3ccc(Br)cc23)cc(OC)c1OC 23.4%
O=C(COc1ccccc1C(=O)N/N=C\c1ccc(O)c(O)c1)N/N=C/c1ccc(O)c(O)c1 -40.9%

inhibition, active:
COc1cc2c(cc1OC)CN(C(=O)c1ccc3[nH]c(C)c(C)c3c1)CC2 38.8%
O=C(O)c1cccc(-c2ccc(/C=N/Nc3ccc([N+](=O)[O-])cc3)o2)c1 31.7%
O=C(O)c1cc(NN=C2c3ccccc3-c3ccccc32)ccc1Cl 41.9%
COc1ccc2nc(N3C(=O)/C(=C/c4ccccc4)NC3=S)sc2c1 43.3%
O=C(O)c1ccc(-c2ccc(/C=N/Nc3ccc([N+](=O)[O-])cc3)o2)cc1 33.5%
